# Results as given in paper PMC7862700, “An all-to-all approach to the identification of sequence-specific readers for epigenetic DNA modifications on cytosine”.
# Tests used:
# Test in all cases: DAPPL (digital affinity profiling via proximity ligation, sequencing); 10 mM Tris-HCl pH 7.5, 50 mM NaCl, 1 mM DTT, 4% glycerol, room temperature, 30 min; GST-TFs on glutathione beads, 16-mer random dsDNA library, 0.1% formaldehyde crosslink after washing; high values mean tight binding
# Conditions in all cases: protein: recombinant; tags: N-terminal GST; dsDNA, one strand shown
# FLI1 = biological target: T1, FLI1 (Homo sapiens, UniProt Q01543 1-452)
# T1 sequence: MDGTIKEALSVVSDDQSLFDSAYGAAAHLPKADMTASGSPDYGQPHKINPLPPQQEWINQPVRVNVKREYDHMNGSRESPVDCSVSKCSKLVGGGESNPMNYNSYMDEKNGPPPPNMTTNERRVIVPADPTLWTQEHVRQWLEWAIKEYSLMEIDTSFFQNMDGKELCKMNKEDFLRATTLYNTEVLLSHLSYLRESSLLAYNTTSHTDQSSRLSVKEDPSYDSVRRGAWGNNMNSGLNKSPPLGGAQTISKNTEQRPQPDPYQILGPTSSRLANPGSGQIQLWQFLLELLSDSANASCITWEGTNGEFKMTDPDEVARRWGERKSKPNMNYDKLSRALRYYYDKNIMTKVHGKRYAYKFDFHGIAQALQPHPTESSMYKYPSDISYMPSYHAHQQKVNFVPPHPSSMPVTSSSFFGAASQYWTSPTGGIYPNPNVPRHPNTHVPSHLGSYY
# How it was run: (§1)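 Sequencing on an Illumina NextSeq500 followed washing, crosslinking with 0.1% formaldehyde, proximity ligation (BsaI/T4 ligase, 1 h, 37 °C) and PCR amplification of pools that had been incubated for 30 min at room temperature with 200 nmole of a random double-stranded 16-mer DNA library in Tris/NaCl/DTT/glycerol buffer. Each pool held DNA-barcoded human transcription factors, expressed in yeast as GST fusions and captured on glutathione beads, plus a tag-only sample. Binding signal is a hexamer's read frequency for a factor divided by its frequency in the tag-only sample.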
# ELK1 = biological target: T2, ELK1 (Homo sapiens, UniProt P19419 1-428)
# T2 sequence: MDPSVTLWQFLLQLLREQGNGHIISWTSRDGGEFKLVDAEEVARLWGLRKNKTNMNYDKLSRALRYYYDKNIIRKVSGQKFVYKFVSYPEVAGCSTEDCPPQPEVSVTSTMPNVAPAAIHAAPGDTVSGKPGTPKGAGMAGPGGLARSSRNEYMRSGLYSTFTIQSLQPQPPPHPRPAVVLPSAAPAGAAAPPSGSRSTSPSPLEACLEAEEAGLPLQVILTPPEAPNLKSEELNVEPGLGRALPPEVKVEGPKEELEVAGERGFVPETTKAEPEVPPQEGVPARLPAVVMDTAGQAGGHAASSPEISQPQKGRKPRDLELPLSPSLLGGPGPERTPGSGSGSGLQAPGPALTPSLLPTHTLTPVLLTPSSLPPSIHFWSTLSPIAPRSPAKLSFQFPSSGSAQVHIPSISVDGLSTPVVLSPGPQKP
# How it was run: as §1
# GABPA = biological target: T3, GABPA (Homo sapiens, UniProt Q06546 1-454)
# T3 sequence: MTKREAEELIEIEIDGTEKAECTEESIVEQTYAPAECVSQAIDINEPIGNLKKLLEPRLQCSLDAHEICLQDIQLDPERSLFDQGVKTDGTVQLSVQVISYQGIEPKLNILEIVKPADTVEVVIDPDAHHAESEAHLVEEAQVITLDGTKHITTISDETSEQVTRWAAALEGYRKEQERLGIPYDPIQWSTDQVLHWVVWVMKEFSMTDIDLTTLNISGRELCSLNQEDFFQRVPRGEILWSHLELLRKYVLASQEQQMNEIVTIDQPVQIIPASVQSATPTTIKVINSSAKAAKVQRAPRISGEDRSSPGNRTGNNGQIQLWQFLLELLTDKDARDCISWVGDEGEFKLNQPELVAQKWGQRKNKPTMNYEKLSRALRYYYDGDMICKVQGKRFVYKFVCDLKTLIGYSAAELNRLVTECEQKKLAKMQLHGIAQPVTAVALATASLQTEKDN
# How it was run: as §1
# ERG = biological target: T4, ERG (Homo sapiens, UniProt P11308 1-479)
# T4 sequence: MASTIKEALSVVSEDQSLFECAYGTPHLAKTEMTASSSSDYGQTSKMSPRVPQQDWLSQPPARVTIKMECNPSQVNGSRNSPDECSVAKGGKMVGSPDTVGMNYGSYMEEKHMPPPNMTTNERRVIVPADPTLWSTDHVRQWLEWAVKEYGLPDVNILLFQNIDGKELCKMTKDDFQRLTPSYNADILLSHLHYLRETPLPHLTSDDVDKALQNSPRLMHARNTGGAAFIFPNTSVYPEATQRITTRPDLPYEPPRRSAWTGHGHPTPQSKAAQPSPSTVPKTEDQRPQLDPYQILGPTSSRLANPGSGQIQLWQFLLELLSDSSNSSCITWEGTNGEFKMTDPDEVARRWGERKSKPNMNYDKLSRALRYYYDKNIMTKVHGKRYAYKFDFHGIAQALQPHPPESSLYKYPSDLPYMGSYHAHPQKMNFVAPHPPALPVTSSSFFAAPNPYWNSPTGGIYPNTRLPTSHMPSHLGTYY
# How it was run: as §1
# ELF1 = ELF1 (Homo sapiens, UniProt P32519 1-619)
# How it was run: as §1
# EHF = biological target: T5, EHF (Homo sapiens, UniProt Q9NZC4 1-300)
# T5 sequence: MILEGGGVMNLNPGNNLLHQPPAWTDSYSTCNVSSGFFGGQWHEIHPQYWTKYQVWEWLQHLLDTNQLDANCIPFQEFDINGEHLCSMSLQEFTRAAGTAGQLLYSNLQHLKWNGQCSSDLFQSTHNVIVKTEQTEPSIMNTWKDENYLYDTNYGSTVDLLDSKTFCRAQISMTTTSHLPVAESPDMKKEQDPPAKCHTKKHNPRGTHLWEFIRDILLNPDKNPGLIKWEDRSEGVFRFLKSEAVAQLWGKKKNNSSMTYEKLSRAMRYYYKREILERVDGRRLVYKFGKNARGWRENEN
# How it was run: as §1
# SPI1 = SPI1 (Homo sapiens, UniProt P17947 1-270)
# How it was run: as §1
# SPIB = SPIB (Homo sapiens, UniProt Q01892 1-262)
# How it was run: as §1
# ELK3 = biological target: T6, ELK3 (Homo sapiens, UniProt P41970 1-407)
# T6 sequence: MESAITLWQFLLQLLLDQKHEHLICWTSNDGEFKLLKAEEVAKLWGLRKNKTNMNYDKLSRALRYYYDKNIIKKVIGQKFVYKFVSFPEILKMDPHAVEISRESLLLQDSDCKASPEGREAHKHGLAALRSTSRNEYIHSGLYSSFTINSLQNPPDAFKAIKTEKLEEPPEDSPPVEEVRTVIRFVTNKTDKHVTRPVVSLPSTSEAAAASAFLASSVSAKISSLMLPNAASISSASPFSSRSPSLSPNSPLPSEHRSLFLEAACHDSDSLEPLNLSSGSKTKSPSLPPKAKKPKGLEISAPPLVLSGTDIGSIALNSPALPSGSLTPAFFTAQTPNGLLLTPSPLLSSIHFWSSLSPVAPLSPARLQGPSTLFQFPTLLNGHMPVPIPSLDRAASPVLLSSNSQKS
# How it was run: as §1
# Sequence of ELF1 (P32519 whole entry): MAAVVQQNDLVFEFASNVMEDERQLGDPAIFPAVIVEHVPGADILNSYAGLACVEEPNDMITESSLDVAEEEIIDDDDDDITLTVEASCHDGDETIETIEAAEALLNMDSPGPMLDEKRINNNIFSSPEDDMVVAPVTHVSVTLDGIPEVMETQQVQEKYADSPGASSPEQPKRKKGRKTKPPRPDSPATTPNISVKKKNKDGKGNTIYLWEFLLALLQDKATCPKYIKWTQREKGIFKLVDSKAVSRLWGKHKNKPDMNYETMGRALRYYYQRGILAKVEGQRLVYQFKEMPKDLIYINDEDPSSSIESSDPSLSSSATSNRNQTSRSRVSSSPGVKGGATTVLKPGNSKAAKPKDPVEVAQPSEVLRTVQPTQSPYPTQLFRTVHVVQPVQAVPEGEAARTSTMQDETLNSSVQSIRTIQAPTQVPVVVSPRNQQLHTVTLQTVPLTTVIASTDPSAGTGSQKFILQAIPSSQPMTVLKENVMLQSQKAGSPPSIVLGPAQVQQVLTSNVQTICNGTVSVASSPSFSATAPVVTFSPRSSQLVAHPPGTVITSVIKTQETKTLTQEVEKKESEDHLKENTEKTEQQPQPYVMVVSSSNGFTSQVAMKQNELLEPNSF
# Sequence of SPIB (Q01892 whole entry): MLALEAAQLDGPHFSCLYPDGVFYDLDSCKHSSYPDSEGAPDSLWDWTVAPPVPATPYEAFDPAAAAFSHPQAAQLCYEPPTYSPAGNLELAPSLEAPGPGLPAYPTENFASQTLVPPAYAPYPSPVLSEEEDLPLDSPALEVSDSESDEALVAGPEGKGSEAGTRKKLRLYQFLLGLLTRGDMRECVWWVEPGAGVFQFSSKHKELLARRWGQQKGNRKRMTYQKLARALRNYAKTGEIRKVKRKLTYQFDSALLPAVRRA
Sequence,binding signal (FLI1),binding signal (ELK1),binding signal (GABPA),binding signal (ERG),binding signal (ELF1),binding signal (EHF),binding signal (SPI1),binding signal (SPIB),binding signal (ELK3)
CCTTGC,"1.31 fold enrichment (6-mer frequency, TF over GST control)","1.28 fold enrichment (6-mer frequency, TF over GST control)","1.33 fold enrichment (6-mer frequency, TF over GST control)","1.2 fold enrichment (6-mer frequency, TF over GST control)","1.45 fold enrichment (6-mer frequency, TF over GST control)","1.28 fold enrichment (6-mer frequency, TF over GST control)","1.27 fold enrichment (6-mer frequency, TF over GST control)","1.24 fold enrichment (6-mer frequency, TF over GST control)","1.16 fold enrichment (6-mer frequency, TF over GST control)"
ATGTAA,"1.38 fold enrichment (6-mer frequency, TF over GST control)","1.29 fold enrichment (6-mer frequency, TF over GST control)","1.13 fold enrichment (6-mer frequency, TF over GST control)","1.29 fold enrichment (6-mer frequency, TF over GST control)","1.23 fold enrichment (6-mer frequency, TF over GST control)","1.32 fold enrichment (6-mer frequency, TF over GST control)","1.23 fold enrichment (6-mer frequency, TF over GST control)","1.33 fold enrichment (6-mer frequency, TF over GST control)","1.22 fold enrichment (6-mer frequency, TF over GST control)"
AACTAG,"1.06 fold enrichment (6-mer frequency, TF over GST control)","1.15 fold enrichment (6-mer frequency, TF over GST control)","1.22 fold enrichment (6-mer frequency, TF over GST control)","1.21 fold enrichment (6-mer frequency, TF over GST control)","1.16 fold enrichment (6-mer frequency, TF over GST control)","1.12 fold enrichment (6-mer frequency, TF over GST control)","1.11 fold enrichment (6-mer frequency, TF over GST control)","1.07 fold enrichment (6-mer frequency, TF over GST control)","1.11 fold enrichment (6-mer frequency, TF over GST control)"
TTCGCT,"1.19 fold enrichment (6-mer frequency, TF over GST control)","1.17 fold enrichment (6-mer frequency, TF over GST control)","1.32 fold enrichment (6-mer frequency, TF over GST control)","1.28 fold enrichment (6-mer frequency, TF over GST control)","1.18 fold enrichment (6-mer frequency, TF over GST control)","1.07 fold enrichment (6-mer frequency, TF over GST control)","1.16 fold enrichment (6-mer frequency, TF over GST control)","1.47 fold enrichment (6-mer frequency, TF over GST control)","1.45 fold enrichment (6-mer frequency, TF over GST control)"
TGCTCG,"1.3 fold enrichment (6-mer frequency, TF over GST control)","1.2 fold enrichment (6-mer frequency, TF over GST control)","1.21 fold enrichment (6-mer frequency, TF over GST control)","1.17 fold enrichment (6-mer frequency, TF over GST control)","1.18 fold enrichment (6-mer frequency, TF over GST control)","1.17 fold enrichment (6-mer frequency, TF over GST control)","1.35 fold enrichment (6-mer frequency, TF over GST control)","1.27 fold enrichment (6-mer frequency, TF over GST control)","1.04 fold enrichment (6-mer frequency, TF over GST control)"
TGGGAT,"1.12 fold enrichment (6-mer frequency, TF over GST control)","1.17 fold enrichment (6-mer frequency, TF over GST control)","1.3 fold enrichment (6-mer frequency, TF over GST control)","1.13 fold enrichment (6-mer frequency, TF over GST control)","1.25 fold enrichment (6-mer frequency, TF over GST control)","1.25 fold enrichment (6-mer frequency, TF over GST control)","1.29 fold enrichment (6-mer frequency, TF over GST control)","1.24 fold enrichment (6-mer frequency, TF over GST control)","1.17 fold enrichment (6-mer frequency, TF over GST control)"
CAATTC,"1.33 fold enrichment (6-mer frequency, TF over GST control)","1.27 fold enrichment (6-mer frequency, TF over GST control)","1.19 fold enrichment (6-mer frequency, TF over GST control)","1.29 fold enrichment (6-mer frequency, TF over GST control)","1.25 fold enrichment (6-mer frequency, TF over GST control)","1.24 fold enrichment (6-mer frequency, TF over GST control)","1.24 fold enrichment (6-mer frequency, TF over GST control)","1.44 fold enrichment (6-mer frequency, TF over GST control)","1.2 fold enrichment (6-mer frequency, TF over GST control)"
CCATAT,"1.23 fold enrichment (6-mer frequency, TF over GST control)","1.24 fold enrichment (6-mer frequency, TF over GST control)","1.19 fold enrichment (6-mer frequency, TF over GST control)","1.37 fold enrichment (6-mer frequency, TF over GST control)","1.22 fold enrichment (6-mer frequency, TF over GST control)","1.22 fold enrichment (6-mer frequency, TF over GST control)","1.16 fold enrichment (6-mer frequency, TF over GST control)","1.26 fold enrichment (6-mer frequency, TF over GST control)","1.26 fold enrichment (6-mer frequency, TF over GST control)"
